Compound activity (PubChem)
A selection: hits, their analogues and other compounds. The true share with any hit is near 28%.
CYP2C9 act = increases human cytochrome P450 2C9 activity | 96,000 compounds, 1.4% hits | recombinant CYP2C9, luciferin-H conversion, luminescence; active compounds read high; factor 1 = untreated enzyme, 0 = blocked | AID 1024 | P11712 | activation factor at 5 µM;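 active means activation factor of 2 or more for CYP2C9 at a 5 µM dose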
CYP2C9 inhib = human CYP2C9 inhibition; CYP2C9 Supersomes, luciferin-H conversion, luminescence; P11712; 96,000 compounds, 20% hits; inhibition, % at 5 µM; AID 777;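 active means blocking of liver enzyme CYP2C9 beyond about 50% at 5 µM, limit read from the data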
CYP2C19 inh = inhibitors of human CYP2C19; P33261; 96,000 compounds, 21% hits; CYP2C19 Supersomes, luciferin-H EGE luminescence, 30 min; AID 778; inhibition, % at 5 µM;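 active means CYP2C19 inhibition above a set limit at 5 µM in the primary screen, cut at about 50% in these data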
Target sequence (P33261 whole entry, looked up): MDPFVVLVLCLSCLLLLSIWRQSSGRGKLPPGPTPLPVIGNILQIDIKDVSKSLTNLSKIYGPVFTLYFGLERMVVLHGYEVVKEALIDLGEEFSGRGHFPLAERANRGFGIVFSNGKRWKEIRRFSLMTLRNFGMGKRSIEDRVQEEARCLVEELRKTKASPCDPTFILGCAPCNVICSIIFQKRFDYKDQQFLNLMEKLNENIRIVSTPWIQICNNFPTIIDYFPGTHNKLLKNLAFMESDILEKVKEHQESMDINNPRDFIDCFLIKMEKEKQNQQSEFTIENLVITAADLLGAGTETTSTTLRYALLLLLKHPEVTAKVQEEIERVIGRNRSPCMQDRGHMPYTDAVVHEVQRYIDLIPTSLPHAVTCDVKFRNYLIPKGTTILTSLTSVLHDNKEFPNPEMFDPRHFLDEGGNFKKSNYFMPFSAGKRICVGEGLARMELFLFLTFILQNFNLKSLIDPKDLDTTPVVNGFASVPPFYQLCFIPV
CYP2C19 activ = increases human CYP2C19 enzyme activity | P33261 | recombinant CYP2C19, luciferin-H EGE luminescence; active compounds read high; 0 = fully inhibited enzyme, 1 = untreated enzyme | activation factor at 5 µM | 96,000 tested, under 10 active;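 active means activation factor of at least 2 at 5 µM in the primary screen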
Mac1 fbg inh = inhibitors of human CD11b/CD18 binding to fibrinogen. P05107+P11215. inhibition, % at 10 µM. AID 1497. 93,000 compounds, 0.54% hits. K562 CD11b/CD18 adhesion to fibrinogen, ATPlite luminescence; Mn2+ added to activate the integrin;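 active means primary inhibition of 50% or more at 10 µM, then 40% or more on retest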
Mac1 fbg enh = enhancers of human CD11b/CD18 binding to fibrinogen. P05107+P11215. 93,000 compounds, 0.07% hits. activation, % at 10 µM. K562 CD11b/CD18 adhesion to fibrinogen, ATPlite luminescence;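 active means 10 µM primary screen giving 50% or more activity, confirmed by 40% or more on retest at that dose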
Numbers stand for hits; - = inactive; . = no result shown.

SMILES	CYP2C9 act	CYP2C9 inhib	CYP2C19 inh	CYP2C19 activ	Mac1 fbg inh	Mac1 fbg enh
COC(=O)c1ccc(NC(=O)CSc2ccccn2)cc1	-	54	82	-	-	-
O=C(C1CN(S(=O)(=O)c2ccccc2)CCN1S(=O)(=O)c1ccccc1)N1CCCCCC1 (configuration not stated)	-	-	-	-	-	-
Cc1cccc2cc(CN(Cc3ccccc3)C(=O)c3cccc(F)c3)c(Cl)nc12	-	62	-	-	-	-
CCOCCCNC(=O)c1c(-c2ccccc2)noc1C	-	-	-	-	-	-
COc1cc(CNc2ncn[nH]2)cc(Br)c1OC	-	-	-	-	-	-
CC(C)CCNC(=O)C12CN(Cc3ccccc3)CC1C(c1cccc([N+](=O)[O-])c1)=NO2 (configuration not stated)	-	-	-	-	.	.
Cc1ccc(C(=O)N(CC(=O)NC2CCCC2)Cc2cccs2)s1	-	88	74	-	-	-
COc1cccc(OCc2nc3ncc(Br)cc3[nH]2)c1	-	-	53.6	-	-	-
CCc1ccc(S(=O)(=O)NCc2csc(-c3ccccc3)n2)s1	-	76.2	-	-	-	-
CC(=O)N1N=C(c2ccc(Cl)cc2)OC1c1ccc(C(C)C)cc1 (configuration not stated)	-	-	55	-	.	.
COc1cccc(NC(=O)CSc2nnc(-c3cc(C)n(-c4ccccc4)c3C)o2)c1	-	78	-	-	.	.
CC(C)CCNC(=O)COc1ccc2c(c1)C(=O)CC(C)(C)O2	-	80	74	-	-	-
COC(=O)C(Cc1ccccc1)NC(=O)C12CC3CC(CC(C3)C1)C2 (configuration not stated)	.	.	.	.	-	-
CC(c1ccco1)N(C(=O)c1ccc(Cl)s1)c1ccccn1 (configuration not stated)	-	59	89	-	-	-
O=c1nc2sc3ccccc3n2c(=O)n1-c1cccc(Cl)c1	-	-	68	-	-	-
CC(=O)N1CCc2cc(Br)cc(S(=O)(=O)N3CCCCCC3)c21	-	-	-	-	-	-
O=C1C(Cc2ccccc2)NC(=S)N1c1ccccc1 (configuration not stated)	-	-	-	-	-	-
COCCN1Cc2cccc(C(=O)Nc3cccc(C)c3C)c2C1=O	-	-	-	-	-	-
N#Cc1c(C(F)(F)F)cc(-c2cccs2)nc1SCc1cccnc1	-	75	57	-	.	.
Cc1cccc(-n2c(CNC(=O)c3ccc(S(=O)(=O)N4CCCC4)cc3)n[nH]c2=S)c1	-	-	53	-	-	-
COC(=O)NCc1ccc(CNC(=O)OC)cc1	-	-	-	-	-	-
CC1(C)CCCN(C(=O)N2c3ccccc3Sc3ccccc32)C1	-	-	-	-	.	.
c1ccc(-n2nnnc2Sc2n[nH]c(-c3ccncc3)n2)cc1	-	80	-	-	-	-
O=C(CCSc1nc(-c2ccco2)cc(C(F)(F)F)n1)N1CCN(c2ccccn2)CC1	-	86	86	-	-	-
O=C1CCc2cc(S(=O)(=O)NC(Cc3ccccc3)C(=O)NCCC3=CCCCC3)ccc2N1 (configuration not stated)	-	61	68	-	-	-
SMILES	CYP2C9 act	CYP2C9 inhib	CYP2C19 inh	CYP2C19 activ	Mac1 fbg inh	Mac1 fbg enh
O=C(c1ccco1)N1CCN(Cc2ccc(Cl)cc2)CC1	-	-	-	-	.	.
C=CCn1c(SC(C)C(=O)NCc2ccc3c(c2)OCO3)nc2scc(-c3ccccc3)c2c1=O (configuration not stated)	-	80	76	-	.	.
CCC(=O)N1CCN(c2ccccc2NC(=O)c2ccc(OC)c(Cl)c2)CC1	-	82	74	-	-	-
O=C(NCc1ccc(F)cc1)C1C2C=CC3(CN(Cc4cccnc4)C(=O)C13)O2 (configuration not stated)	-	-	-	-	-	-
N#CC(c1ccccc1F)(c1ncc(C(F)(F)F)cc1Cl)N1CCOCC1 (configuration not stated)	-	-	-	-	.	.
CCOC(=O)c1ccc(Nc2ccc(-c3ccc(OC)c(OC)c3)nn2)cc1	-	-	-	-	-	-
COc1ccc(-n2c(=O)c3ccccc3n(CC(=O)NC3CCCC3)c2=O)c(OC)c1	-	-	-	-	-	-
CCOC(=O)C(NC(=O)CCC(=O)Nc1ccc(S(N)(=O)=O)cc1)C(O)c1ccccc1 (configuration not stated)	-	-	-	-	-	-
COc1ccc(C(C)=O)c(Oc2nc(CN3CCOCC3)nc3scc(-c4cccs4)c23)c1	-	51.2	-	-	-	-
CC(=O)COc1ccccc1OC(=O)c1ccco1	-	-	-	-	-	-
Cc1ccc(CNC(=O)CCOc2ccc(C(C)(C)C)cc2)cc1	-	-	-	-	-	-
Cc1ccc(C(=O)N(c2ccccn2)C(C)c2ccco2)cc1C (configuration not stated)	-	-	-	-	-	-
COc1ccc(-c2cc(CNC(=O)CN(C)Cc3ccccc3)on2)cc1	-	-	-	-	-	-
CCCCCOc1ccc(CSC(=N)N)cc1[N+](=O)[O-]	-	-	-	-	-	-
Cc1cc2cc(C#N)c(NCCNC(=S)NCCCN3CCOCC3)nc2cc1C	.	.	.	.	-	-
COc1ccc(CC(=O)Nc2cccc(-c3nnc(-c4ccccc4)o3)c2)cc1OC	-	77.8	85.0	-	-	-
COc1ccc(CCNC(=O)CC2SC(=NCCC(C)C)NC2=O)cc1OC (configuration not stated)	.	.	.	.	-	-
CCCc1cc(=O)n2[nH]c(C)cc2n1	-	-	-	-	-	-
CCOc1ccccc1CSc1nc2ccccc2[nH]1	.	.	.	.	-	-
COc1cccc(NC(=O)COC(=O)c2ccc(S(=O)(=O)NCc3ccco3)cc2)c1	-	86	-	-	-	-
O=C(OCC#CCSc1nnc(-c2ccc([N+](=O)[O-])cc2)o1)c1cccs1	-	-	-	-	-	-
CC1Cc2ccccc2N1C(=O)CSc1nnc2n1C(C)(C)Cc1ccccc1-2 (configuration not stated)	-	56	74	-	-	-
O=C(CCCOc1ccc(Cl)cc1)N1CCOCC1	-	-	87	-	-	-
Cc1cc(C(=O)NCc2cccnc2)cs1	-	-	-	-	-	-
c1cncc(-c2nc(NCC3COc4ccccc4O3)c3ccccc3n2)c1 (configuration not stated)	-	88	-	-	-	-
COc1ccc(N2CCN(C(=O)CN3C(=O)C4CC=CCC4C3=O)CC2)cc1 (configuration not stated)	-	-	-	-	-	-
CCOC(=O)c1[nH]c(C)c(C(=O)NCCN2CCOCC2)c1C	-	-	-	-	-	-
CCC(=O)N1CCc2cc(S(=O)(=O)NCCC(=O)N3CCN(c4ccccn4)CC3)ccc21	-	-	-	-	-	-
Cc1nc2c(C(=O)NCc3ccccc3)c[nH]n2c(=O)c1Cl	-	53	-	-	-	-
CCOC(=O)N1CCC(NC(=O)CN2C(=O)CSc3nc(C)cc(C)c32)CC1	-	-	61	-	-	-
